GLS inhibitor = qHTS for Inhibitors of Glutaminase (GLS). Glutaminase kidney isoform, mitochondrial (Homo sapiens), O94925. GLS enzymatic activity, qHTS titration. Potency, µM (doses to about 45.5 µM), actives largely listed as inhibitors. 410,000 compounds, 0.21% hits. AID 624170, 2012
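hKGA; 45 mM KH2PO4 pH 8.2 + 0.02% Tween-20; cpd via pin tool; 1 mM Gln soln; GluOx/HRP/Amplex Red; RT 30 min; fluor. t0 & final.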
BAZ2B inh = qHTS Assay for Inhibitors of BAZ2B; Bromodomain adjacent to zinc finger domain protein 2B (Homo sapiens), Q9UIF8; AlphaScreen BAZ2B-H3K14Ac peptide displacement; Potency, µM (top dose mostly 114 µM), hits mostly inhibitors; 360,000 compounds, 4.4% hits; AID 504333, 2011; note: nearly all actives have a fitted effect of over 60% in size
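Compounds, titrated to a top concentration of 110 uM, were incubated 30 min at room temperature with preformed BAZ2B/acetyl-K14 H3 peptide complex (50 nM each). Proximity signal was measured by AlphaScreen after 20 min with beads.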
HP1b binding inh = HTS for Inhibitors of HP1-beta Chromodomain Interactions with Methylated Histone Tails; AlphaScreen HP1-beta / biotin-H3K9me3 peptide binding; 390,000 compounds, 0.56% hits; Potency, µM (highest dose often 114 µM), actives largely listed as inhibitors; Chromobox protein homolog 1 (Homo sapiens), P83916; note: nearly all actives have a fitted effect of over 70% in size
Target sequence (P83916 whole entry, looked up): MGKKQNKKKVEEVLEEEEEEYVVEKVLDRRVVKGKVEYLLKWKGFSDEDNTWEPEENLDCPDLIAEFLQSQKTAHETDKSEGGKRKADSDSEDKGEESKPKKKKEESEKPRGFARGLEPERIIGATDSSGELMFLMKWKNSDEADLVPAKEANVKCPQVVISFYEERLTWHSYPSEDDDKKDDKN
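AlphaScreen: HP1-beta (50 nM) preformed 30 min with biotin-H3(1-18)K9me3 peptide (50 nM) in PBS pH 7.4, 0.01% Tween-20. Compound added for 30 min at RT, then streptavidin donor/nickel chelate acceptor beads (10 ug/mL) for 30 min.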
G9a inh = qHTS Assay for Inhibitors of Histone Lysine Methyltransferase G9a | Histone-lysine N-methyltransferase EHMT2 (Homo sapiens), Q96KQ7 | G9a H3K9 monomethylation, AlphaScreen, 2 h | Potency, µM (series often up to 102 µM), usual class: inhibitors | AID 504332, 2011 | 350,000 compounds, 8.8% hits; note: nearly all actives have a fitted effect of over 75% in size
Target sequence (Q96KQ7 913-1193 limits assumed): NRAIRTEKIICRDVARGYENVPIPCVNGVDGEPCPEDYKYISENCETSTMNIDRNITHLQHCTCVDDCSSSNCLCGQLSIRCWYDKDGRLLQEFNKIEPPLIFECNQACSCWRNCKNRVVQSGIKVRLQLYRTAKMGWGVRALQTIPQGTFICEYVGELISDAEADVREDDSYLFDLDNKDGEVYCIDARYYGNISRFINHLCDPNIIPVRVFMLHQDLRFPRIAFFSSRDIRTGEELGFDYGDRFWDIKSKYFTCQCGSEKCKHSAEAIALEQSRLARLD
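AlphaScreen read-out: biotin-H3K9 peptide (500 nM) methylation by 20 nM enzyme with 20 uM SAM, 2 h at room temperature after 15 min compound preincubation; anti-monomethyl H3K9 antibody plus donor/acceptor beads, 10 min dark.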
JMJD2A Tudor = qHTS Assay for Inhibitors of JMJD2A-Tudor Domain; 390,000 compounds, 4.4% hits; AlphaScreen JMJD2A-Tudor / H3K4me3 peptide binding; Lysine-specific demethylase 4A (Homo sapiens), O75164; Potency, µM (series often up to 114 µM), actives largely listed as inhibitors; note: nearly all actives have a fitted effect of over 50% in size
Of the large screens only hits and unclear results are named; the others gave an inactive call; ! = not confirmed by another sample. The list is not random: actives were taken first. Their share in the collection is about 10%. Calls come from the whole dose curve; as a rule, active = well fitted curve in the direction sought with a large enough effect; inconclusive = small, poorly fitted or top-dose-only effect, or another doubt; inactive = no such curve, though single readings can be large; an effect the other way counts as inactive or inconclusive.

CN(C)CCNC(=O)c1c(O)c2c([nH]c1=O)CCCC2	none
COc1ccc(/C=C(\C#N)C(=O)Nc2cccc3ncccc23)cc1OC	G9a inh inconclusive
N=c1c(C(=O)NCC2CCCO2)cc2c(=O)n3ccccc3nc2n1Cc1ccccc1 (centres undefined)	none
COc1ccccc1N1CCN(S(=O)(=O)/C=C/c2ccccc2)CC1	none
Cc1cc(NS(=O)(=O)c2ccc(NC(=O)/C=C/c3ccco3)cc2)nc(C)n1	G9a inh 50µM
CCCCN(Cc1ccccc1)C1CCN(Cc2ccccc2)CC1	none (no result: G9a inh)
CCc1ccc(CN2CCc3nc(Nc4ccc5c(c4)OCCO5)ncc3C2)cc1	BAZ2B inh 14µM, HP1b binding inh inconclusive, JMJD2A Tudor 28µM
COC(=O)c1ccc(C)c(NC(=O)CSc2sc3c(O)cc(=O)[nH]c3c2C#N)c1	BAZ2B inh 50µM, G9a inh inconclusive, JMJD2A Tudor 50µM
COc1ccc(C2c3[nH]c4ccccc4c3CCN2C(=O)c2cc3ncccn3n2)c(F)c1 (centres undefined)	BAZ2B inh 32µM, JMJD2A Tudor inconclusive
O=C(CSc1ncc(-c2ccc(F)cc2)[nH]1)N1CCCCC1	BAZ2B inh inconclusive, G9a inh 45µM
O=C(O)c1ccc(CSc2nnc(COc3ccccc3)o2)cc1	G9a inh 45µM
OCCNCCOc1ccccc1F	none
Cc1ccc2c(CC(=O)NCCc3ccc(S(N)(=O)=O)cc3)coc2c1	JMJD2A Tudor 45µM
O=C(CSc1ccccc1C(=O)O)c1ccccc1	none
COC(=O)C1CCC(=S)N1C(=O)c1ccccc1 (centres undefined)	G9a inh 45µM
CCOC(=O)c1c2c3c(c(Cl)ccc3[nH]c1=O)C(=O)c1ccccc1-2	BAZ2B inh 32µM, G9a inh inconclusive
CC(C)(C)c1cc[n+](C2=C([O-])c3ccccc3C(=O)/C2=N\S(=O)(=O)c2ccccc2)cc1	none (no result: G9a inh)
O=C(CSc1ncc(-c2ccc(Cl)cc2)[nH]1)Nc1ccccc1F	G9a inh 10µM
Cc1c2c(nc3ccccc13)CCC(C(C)(C)C)C2 (centres undefined)	G9a inh 50µM
Cc1ccc(S(=O)(=O)N/N=C\c2ccc(Cl)c([N+](=O)[O-])c2)cc1	BAZ2B inh inconclusive, G9a inh 7.9µM, JMJD2A Tudor inconclusive
O=C(NC(=S)NCCc1ccccn1)c1ccccc1	none
COc1ccc(NC(=O)CN(C)C(=O)c2ccc(N3CCCCCC3)c([N+](=O)[O-])c2)cc1	G9a inh 50µM, JMJD2A Tudor inconclusive
CCNC(=S)NC1CC2CCC(C1)N2Cc1ccccc1 (centres undefined)	none
COc1cc2c(cc1OC)C(c1ccccc1)N(C(=O)c1ccccc1)CC2 (centres undefined)	BAZ2B inh inconclusive, JMJD2A Tudor inconclusive
O=C(CN1CCC(C(=O)c2cccc(F)c2)CC1)NCc1cccs1	G9a inh inconclusive
O=[N+]([O-])c1cccc(CN2CCN(c3cccc4[nH]ccc34)CC2)c1	BAZ2B inh inconclusive, G9a inh 32µM, JMJD2A Tudor 56µM
COc1ccc(CCNC(=O)CN2CCN(c3ccccc3Cl)CC2)cc1	none
CCOc1ccc(C(=O)Nc2ccc(-c3nnc4n3CCCCC4)cc2)cc1OCC	none
CCOC(=O)CSc1nc2c(c(=O)[nH]c(=O)n2C)n1C/C=C(/C)Cl	G9a inh 14µM
COC(=O)N/N=C/c1cc(C)n(-c2ccccc2)c1C	none
Cc1ccc(NC(=S)Nn2cnnc2)c(C)c1	BAZ2B inh inconclusive, G9a inh 10µM (no result: GLS inhibitor, HP1b binding inh, JMJD2A Tudor)
CC(C)C(=O)Nc1ccc(Br)cc1Cl	none
COc1ccc(/C=C2\SC(=N)N(c3ccc(F)cc3)C2=O)cc1OC	none
N#Cc1c(NC(=O)c2cc([N+](=O)[O-])ccc2N2CCOCC2)sc2c1CCCC2	BAZ2B inh 56µM, G9a inh inconclusive, JMJD2A Tudor inconclusive
O=C(CSc1ccccc1C(=O)O)NC1CCCCCC1	JMJD2A Tudor 10µM

Screening results: PubChem BioAssay, National Center for Advancing Translational Sciences (NCATS)
